Assay results published in PubChem BioAssay (EPA / NIEHS).
Calls of active or inactive are those of the source. Rule for the calls: active = hit-call score of the fitted dose curve at least 0.9, where 1 is the maximum; inactive = score below 0.9.

How the values were obtained:
[1] = read-out: Interleukin-6 (IL6), IL6 (gene 3569); assay: BSK_CASM3C_IL6: BioMAP Diversity Plus: CASM3C Assay for Interleukin-6 (IL6) Biomarker Activity for (AID 2283040); conditions: primary human coronary artery smooth muscle cells; actives raise or lower the signal
[2] = read-out: Tissue plasminogen activator (tPA), PLAT (gene 5327); assay: BSK_BE3C_tPA: BioMAP Diversity Plus: BE3C Assay for Tissue plasminogen activator (tPA) Biomarker Activity (AID 2283041); conditions: primary human bronchial epithelial cells; actives raise or lower the signal
Method in brief: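 Bidirectional curve fitting relative to DMSO defined activity, with tPA detected by ELISA in chemically treated human bronchial epithelial primary cells at 24 hours.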

[3] = read-out: Interleukin-8 (IL8), CXCL8 (gene 3576); assay: BSK_CASM3C_IL8: BioMAP Diversity Plus: CASM3C Assay for Interleukin-8 (IL8) Biomarker Activity (AID 2283042); conditions: primary human coronary artery smooth muscle cells; actives raise or lower the signal;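 note: IL-8 protein level quantified by ELISA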
[4] = read-out: Human Leukocyte Antigen - DR isotype (HLADR), HLA-DRA (gene 3122); assay: BSK_CASM3C_HLADR: BioMAP Diversity Plus: CASM3C Assay for Human Leukocyte Antigen - DR isotype (HLADR) Biomarker Activity (AID 2283043); conditions: primary human coronary artery smooth muscle cells; actives raise or lower the signal;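 note: cell-surface HLA-DR protein level quantified by ELISA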
[5] = read-out: Macrophage colony-stimulating factor (MCSF), CSF1 (gene 1435); assay: BSK_CASM3C_MCSF: BioMAP Diversity Plus: CASM3C Assay for Macrophage colony-stimulating factor (MCSF) Biomarker Activity (AID 2283044); conditions: primary human coronary artery smooth muscle cells; actives raise or lower the signal;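 note: M-CSF protein amount quantified by ELISA after 24 h exposure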
[6] = read-out: Low-density lipoprotein receptor (LDLR), LDLR (gene 3949); assay: BSK_CASM3C_LDLR: BioMAP Diversity Plus: CASM3C Assay for Low-density lipoprotein receptor (LDLR) Biomarker Activity (AID 2283045); conditions: primary human coronary artery smooth muscle cells; actives raise or lower the signal;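 note: LDLR protein level on the cell surface quantified by ELISA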
[7] = read-out: Monocyte Chemoattractant Protein-1 (MCP1), CCL2 (gene 6347); assay: BSK_CASM3C_MCP1: BioMAP Diversity Plus: CASM3C Assay for Monocyte Chemoattractant Protein-1 (MCP1) Biomarker Activity (AID 2283046); conditions: primary human coronary artery smooth muscle cells; actives raise or lower the signal;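 note: MCP-1 level quantified by ELISA 24 h after dosing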
[8] = BSK_CASM3C_Proliferation: Cell Proliferation Assessment in the BioMAP Diversity Plus: CASM3C Assay (AID 2283047); conditions: primary human coronary artery smooth muscle cells;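 note: sulforhodamine B total protein stain as relative cell number at 560 nm; sub-confluent cells exposed 48 h before staining; fitted both ways against DMSO so gain or loss of cell number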
[9] = read-out: Monokine induced gamma interferon (MIG), CXCL9 (gene 4283); assay: BSK_CASM3C_MIG: BioMAP Diversity Plus: CASM3C Assay for Monokine induced gamma interferon (MIG) Biomarker Activity (AID 2283048); conditions: primary human coronary artery smooth muscle cells; actives raise or lower the signal;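 note: MIG protein level measured by ELISA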
[10] = read-out: serum amyloid A (SAA), SAA1 (gene 6288); assay: BSK_CASM3C_SAA: BioMAP Diversity Plus: CASM3C Assay for serum amyloid A (SAA) Biomarker Activity (AID 2283049); conditions: primary human coronary artery smooth muscle cells; actives raise or lower the signal;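 note: SAA protein level quantified by ELISA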

Measured: AC50

NC(=O)N(O)[C@@H]1COc2cc(OCc3ccccc3)ccc21
inactive: all assays above

OC(CCl)CCl
inactive: all assays above

CCN(CC)C(=S)SSC(=S)N(CC)CC
active: [2] 7.46 µM | [3] 20 µM | [4] 31.2 µM | [5] 24.4 µM | [6] 35.4 µM | [7] 31.6 µM | [8] 12.8 µM | [9] 33.3 µM | [10] 28.8 µM
inactive: [1]

NCC(F)(F)C(F)(F)C(F)(F)C(F)(F)F
inactive: all assays above

CCCOc1ccc(S(=O)(=O)N2CCN(CC)CC2)cc1-c1nc2c(CC)n(Cc3ccccn3)nc2c(=O)[nH]1
active: [4] 3.97 µM
inactive: all other assays above

O=S1(=O)CCCO1
inactive: all assays above

CCCC(CCC)C(=O)O
inactive: all assays above

C[C@]12C=CC(=O)C=C1CC[C@H]1[C@@H]3C[C@@H](O)[C@](O)(C(=O)CO)[C@@]3(C)C[C@H](O)[C@@]12F
inactive: [2] | [6] | [8] | [9]
active: [1] 0.356 µM | [3] 0.246 µM | [4] 0.148 µM | [5] 0.417 µM | [7] 0.148 µM | [10] 0.354 µM

C=CN1CCCC1=O
inactive: all assays above

NC(=O)N1c2ccccc2C=Cc2ccccc21
inactive: all assays above

CCc1cccc(CC)c1N
inactive: all assays above

O=C(O)c1ccc2c(c1)nc(C(=O)NC1CCN(C3CC3)CC1)n2Cc1cc(-c2ccc(Cl)s2)on1
inactive: all assays above

Cc1ncc([C@@H](CCCCCCc2ccc3c(n2)NCCC3)CC(=O)O)cn1
active: [8] 3.97 µM
inactive: all other assays above

COc1cc(C(C)C)c2c(c1)S(=O)(=O)N(COc1cc(=O)n3cccc(OCCN4CCCCC4)c3n1)C2=O
active: [2] 3 µM | [6] 3.65 µM | [8] 6.18 µM
inactive: all other assays above

OC[C@H]1O[C@@H]2O[C@H]3[C@H](O)[C@@H](O)[C@@H](O[C@H]4[C@H](O)[C@@H](O)[C@@H](O[C@H]5[C@H](O)[C@@H](O)[C@@H](O[C@H]6[C@H](O)[C@@H](O)[C@@H](O[C@H]7[C@H](O)[C@@H](O)[C@@H](O[C@H]1[C@H](O)[C@H]2O)O[C@@H]7CO)O[C@@H]6CO)O[C@@H]5CO)O[C@@H]4CO)O[C@@H]3CO
inactive: all assays above

OCCOCCOCCO
inactive: all assays above

O=S(=O)(O)c1ccc(N=Nc2c(O)ccc3cc(S(=O)(=O)O)ccc23)cc1
inactive: all assays above

CCCCOC(=O)c1ccccc1
inactive: all assays above

CNC(C)=O
inactive: all assays above

O=C(NO)C1(NS(=O)(=O)c2ccc(Oc3ccc(F)cc3)cc2)CCOCC1
inactive: all assays above

OCc1ccccc1
inactive: all assays above

CC(C)C(=O)Nc1ccc([N+](=O)[O-])c(C(F)(F)F)c1
active: [6] 4.78 µM
inactive: all other assays above

CCCc1ccccc1
inactive: all assays above

FC(F)=C(F)C(F)(F)C(F)(F)C(F)(F)C(F)(F)C(F)(F)C(F)(F)F
inactive: all assays above

NC(=O)NN=Cc1ccc([N+](=O)[O-])o1
inactive: all assays above

CCOC(N)=O
inactive: all assays above

CCOc1ccc2[nH]cc(C(=O)NCc3ccccc3)c(=O)c2n1
inactive: all assays above

O=C(O)c1cccc(C[C@@H]2COc3ccc(OCc4nc5cc(F)ccc5s4)cc3[C@@H]2O)c1
active: [8] 12.9 µM
inactive: all other assays above

c1ccc2cc3ccccc3cc2c1
inactive: all assays above

Cc1nccn1-c1ccc(Sc2cccc(C3(C(N)=O)CCOCC3)c2)cc1
active: [1] 5.2 µM | [2] 4.43 µM | [4] 15.7 µM | [8] 20 µM | [9] 16.4 µM
inactive: all other assays above

CCCCCCCCN(C)C
inactive: all assays above

O=C1CN(N=Cc2ccc([N+](=O)[O-])o2)C(=O)N1
inactive: all assays above

CCCCCCCC1CCC(=O)O1 (stereo not given)
inactive: all assays above

c1ccc(C(O[C@@H]2CCCN(CCc3ccc4c(c3)OCO4)C2)c2ccccc2)cc1
active: [6] 17.3 µM | [8] 32.5 µM
inactive: all other assays above

OC[C@H]1O[C@@](CO)(O[C@H]2O[C@H](CO)[C@@H](O)[C@H](O)[C@H]2O)[C@@H](O)[C@@H]1O
inactive: all assays above

Cc1nc(-c2ccccn2)ncc1C(=O)Nn1cc(C)c2cc(F)ccc21
active: [8] 22.6 µM
inactive: all other assays above

C=CCc1cc(S(=O)(=O)c2ccc(O)c(CC=C)c2)ccc1O
inactive: [1]
active: [2] 7.78 µM | [3] 17.6 µM | [4] 13.6 µM | [5] 28.2 µM | [6] 32.2 µM | [7] 16.2 µM | [8] 14.3 µM | [9] 31.4 µM | [10] 28.3 µM

CC(=O)c1ccccc1
inactive: all assays above

CCCCC(CC)C(=O)OCCOCCOCCOC(=O)C(CC)CCCC (stereo not given)
inactive: all assays above

CC(C)CCCCCCOC(=O)C1CCCCC1C(=O)OCCCCCCC(C)C (stereo not given)
inactive: all assays above

Cn1c(=O)c2[nH]cnc2n(C)c1=O
inactive: all assays above
